The source of these data is PubChem BioAssay AID567 (The Scripps Research Institute Molecular Screening Center, 2006).

The campaign covered roughly 65,000 compounds. About 370 (0.57%) were called active. This is one part of a sample in which actives are shown more often than they occur. A number with no mark means an inactive call.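 How the source made its calls: active means activation above the screen-wide mean activation plus 3 SD (cut at about 19% in these data); inactive means the rest.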

In the experiment the target is 5-hydroxytryptamine receptor 1A (Homo sapiens) (UniProt P08908). The experiment in a line: human 5-HT1a receptor agonists, primary screen, cell-based, CHO, Ga15 NFAT-bla reporter (AID 567).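 Further: 0% = DMSO wells and 100% = 5-CT at EC100.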 The following applies: CHO 5-HT1a Ga15 NFAT-bla reporter, FRET ratio; at 10 µM; active compounds read high; 0% basal, 100% maximal reference agonist.
5-hydroxytryptamine receptor 1A (Homo sapiens), sequence (P08908 whole entry, looked up): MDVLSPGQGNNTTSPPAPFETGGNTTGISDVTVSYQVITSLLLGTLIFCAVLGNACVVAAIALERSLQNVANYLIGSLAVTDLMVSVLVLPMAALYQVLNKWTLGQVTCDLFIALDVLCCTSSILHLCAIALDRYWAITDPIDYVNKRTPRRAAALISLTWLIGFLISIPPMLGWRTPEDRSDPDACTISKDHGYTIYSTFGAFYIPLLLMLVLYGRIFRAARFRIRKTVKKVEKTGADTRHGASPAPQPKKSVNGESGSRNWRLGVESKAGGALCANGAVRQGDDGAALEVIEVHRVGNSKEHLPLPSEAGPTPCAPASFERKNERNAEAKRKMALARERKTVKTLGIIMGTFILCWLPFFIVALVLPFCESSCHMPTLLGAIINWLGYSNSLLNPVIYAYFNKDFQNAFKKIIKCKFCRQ
For `Cn1c(C(=O)NCCN2CCc3ccccc3C2)cc2c(=O)[nH]c3ccccc3c21`, the activation was -1.75%.
Next, `Cc1onc(-c2ccccc2)c1C(=O)Nc1ccccc1C#N`: -0.43%.
For the compound `CCn1c(SCC(=O)Nc2nccs2)nnc1-c1ccncc1`, the activation is -0.84%.
Next, `Cc1cc(C)c(NC(=O)CS(=O)CC(=O)Nc2cccnc2)c(C)c1` (configuration not stated): 0.42%; `O=c1c2ccccc2oc2nc3n(c(=O)c12)CCCS3`: -0.78%; `O=C(NC1CCCCC1)n1c(=O)oc2cc(S(=O)(=O)N3CCCCC3)ccc21`: 1.83%.
`CN(C)c1cc[n+](Cc2ccccc2)cc1`: the activation was 0.31%.
With `Cc1nc(NC(=O)CCC(=O)O)sc1C(=O)N(C)C`, the activation was -1.18%.
Regarding `CC1CCCCN1CC(=O)NCc1ccc2c(c1)OCO2` (configuration not stated), the activation is 0.18%.
For the compound `Cn1c(=O)c2c(ncn2CC(=O)N2CCN(c3ccccc3)CC2)n(C)c1=O`, the activation was -0.49%.
Next, `CC(C)(C)n1nc2c(c1NC(=O)c1ccc(S(=O)(=O)N3CCCC3)cc1)CS(=O)C2` (configuration not stated): -0.05%; `O=C(C(c1ccccc1)c1ccccc1)N1CCN(CC(O)COc2ccccc2)CC1` (configuration not stated): -2.69%; `CC1CCCC(C)N1CCCNC(=O)c1cc2c(=O)n(C)c3ccccc3c2n1C` (configuration not stated): -1.82%.
The figure for `COc1ccc(NC(=O)CN(C)S(=O)(=O)c2ccccc2)cc1OC` is -0.21%; for `CCC(C)NC(=O)C1CCC(=O)N1Cc1ccc(C)cc1` (configuration not stated) it is -3.11%; for `O=C(CCCC(=O)N(CC(=O)NC1CCCC1)Cc1ccccc1Cl)Nc1ccccn1` it is 0.54%.
The figure for `CCC(=O)c1ccc(OCC(O)CN2CC(C)OC(C)C2)cc1` (configuration not stated) is -2.72%; for `Cc1cc(N2C(=O)c3ccc(C(=O)NCc4ccccc4)cc3C2=O)no1` it is -3.09%; for `CCC(=O)c1ccc(OCC(O)CN2CCN(c3cccc(C(F)(F)F)c3)CC2)cc1` (configuration not stated) it is 36.5% (active).
In the case of `O=c1ccc2cc(S(=O)(=O)N3CCN(c4ccccc4)CC3)ccc2o1`, the activation is -2.8%.
As to `O=C(O)C1CCCN(S(=O)(=O)c2cccc3cccnc23)C1` (configuration not stated), the activation was -4.76%.
On to `Cc1nc(N2CCCC2C(=O)O)c2oc3ccccc3c2n1` (configuration not stated), for which the activation was 0.22%.
In the case of `O=C(Nc1ccccc1N1CCN(C(=O)c2ccccc2)CC1)c1ccc2c(c1)OCO2`, the activation was 60% (active).
In the case of `CCc1c(C)nc(N2CCN(Cc3ccccc3)CC2)[nH]c1=O`, the activation is -1.04%.
With `Cc1cccc(N2CCN(C(c3ccccc3)c3nnnn3CC3CCCO3)CC2)c1C` (configuration not stated), the activation is -0.4%.
As to `O=C(NCc1ccco1)c1ccc(CS(=O)(=O)Cc2ccc(F)cc2)o1`, the activation was -3.1%.
In the case of `Cc1ccc(NC(=O)Cn2nc(C)c3ccccc3c2=O)c(C)c1`, the activation is -0.44%.
In the case of `Cc1ccc(-n2nc3cc(Cl)c(NC(=O)c4ccco4)cc3n2)cc1`, the activation was 0.44%.
Next, `COCCCn1c2nc3ccccc3nc2c2c(=O)n(Cc3ccc(Cl)cc3)c(C)nc21`: 1.36%.
For the compound `Cc1cc(C(=O)COC(=O)CCCN2C(=O)c3ccccc3C2=O)c(C)n1C`, the activation is -2.69%.
Next, `CCOC(=O)C1CCN(C(c2cc3cc(C)cc(C)c3[nH]c2=O)c2nnnn2C2CCCCC2)CC1` (configuration not stated): -0.97%; `Cc1ccc(C(C)C)c(OCc2nnc(SCC(=O)Nc3nccs3)n2C)c1`: -0.25%.
Regarding `CC(=O)c1ccc(N2C(=NC(=O)C(C)C)SC3CS(=O)(=O)CC32)cc1` (configuration not stated), the activation was -1.94%.
For the compound `CC1Cn2c(nnc2-c2cccs2)S1` (configuration not stated), the activation is 0.5%.
The figure for `CCn1c(=O)cc(OCC(=O)NCCCN2CCN(c3cccc(Cl)c3)CC2)c2ccccc21` is -3.65%; for `CCC(=O)Nc1ccccc1C(=O)N1CCN(Cc2ccccc2)CC1` it is -6.46%.
As for `COc1ccccc1N(CC(=O)N1CCCCC1)S(=O)(=O)c1ccccc1`, the activation is -2.64%.
As to `Cc1noc(NS(=O)(=O)c2ccc(N3CC(O)=C(c4ccccc4)C3=N)cc2)c1C`, the activation was 147% (active).
`COC(=O)CNC(=O)c1ccc2c(c1)S(=O)(=O)c1ccccc1C2=O`: the activation is 1.02%.
For the compound `COC(=O)c1ccc(S(=O)(=O)c2ccc(C(=O)OC)s2)s1`, the activation was 2.5%.
`O=C(NC1CCCCC1)c1ccc2c(=O)n(CC3CCCO3)c(=O)[nH]c2c1` (configuration not stated): the activation is -3.15%.
For `CC(=O)Cc1nsc(NC(=O)c2ccc(COc3ccc(C)cc3)o2)n1`, the activation is -1.31%.
The figure for `c1ccc(Nc2n[nH]nc2-c2ccccc2)cc1` is 0.42%; for `CCOC(=O)Cc1csc(NC(=O)CSc2nc(C)cc(=O)[nH]2)n1` it is -1.16%.
As for `CCOCCCN1C(=O)CN(C2CCCCC2)C(=O)C1c1ccc(OCC)c(OC)c1` (configuration not stated), the activation was 0.91%.
Regarding `CCOC(=O)C1C(=O)C=C(c2ccc(OC)cc2)CC1c1ccco1` (configuration not stated), the activation is -1.83%.
In the case of `CCCC(=O)Nc1nnc(CC(=O)OCC)s1`, the activation was -1.79%.
Next, `Cc1nc2ccccc2cc1O`: 0.14%; `COc1ccccc1CNC(=O)CCCn1c(=O)c2ccccc2n(CC(=O)NC2CCCC2)c1=O`: -2.51%; `CCOc1ccc(NC(=O)Nc2cc(C)ccc2OC)cc1`: -4.41%.
The figure for `O=C1c2ccccc2-c2ncnc3c(N4CCOCC4)cc(N4CCOCC4)c1c23` is 0.99%.
Consider `CCOC(=O)C1(Cc2ccc(O)cc2)NC(c2ccccc2F)C2C(=O)N(C)C(=O)C21` (configuration not stated), for which the activation is -1.57%.
Turning to `N#Cc1c(N)n(CCOC(=O)c2ccc(Cl)cc2)c2nc3ccccc3nc12`, the activation is 27.6% (active).
For the compound `O=c1c(-c2ccc3c(c2)OCCO3)c(C(F)(F)F)oc2cc(O)cc(O)c12`, the activation is 2.15%.
For `COc1cccc(C2/C(=C(/O)c3ccncc3)C(=O)C(=O)N2CCCN(C)C)c1` (configuration not stated), the activation was -2.65%.
As to `COc1ccc(C)cc1NC(=O)c1[nH]c(C)c(C(C)=O)c1C`, the activation was 43.5% (active).
For `CCCC(=O)Nc1ccc(C(=O)NCCCn2ccnc2)cc1`, the activation is -3.99%.
Regarding `CC(=O)Cc1nsc(NC(=O)c2csc3c2CCCC3)n1`, the activation was 0.34%.
The figure for `CCOC(=O)CN(C(=O)CN1CCOCC1)c1ccc(Br)cc1` is -0.22%.
The figure for `CCN1C(=O)C(C(=O)NC(C)c2ccccc2)C2CC1(C)Oc1ccccc12` (configuration not stated) is -0.28%.
As to `CCOC(=O)CSc1nnc(-c2ccncc2)o1`, the activation was -4.83%.
Next, `CCC(C(=O)N1CCOCC1)n1c(C(=O)OC)cc2occc21` (configuration not stated): -0.28%.
